# High-throughput results deposited in PubChem by several laboratories.
# BH1578 lux ind = inducers of Vibrio cholerae quorum light production without autoinducers. V. cholerae BH1578 lux reporter, luminescence, 6 h. activation, % at 18.7 µM. 350,000 compounds, 0.16% hits. AID 588436; in the data active = activation mostly above about 9.7%, no sharp cut-off
# VHR inh abs = inhibitors of human VHR1 phosphatase (DUSP3). AID 1654. recombinant VHR phosphatase, pNPP absorbance. 290,000 compounds, 0.52% hits. P51452. inhibition, % at 13.3 µM; in the data active = inhibition above about 50%
# Target sequence (P51452 whole entry, looked up): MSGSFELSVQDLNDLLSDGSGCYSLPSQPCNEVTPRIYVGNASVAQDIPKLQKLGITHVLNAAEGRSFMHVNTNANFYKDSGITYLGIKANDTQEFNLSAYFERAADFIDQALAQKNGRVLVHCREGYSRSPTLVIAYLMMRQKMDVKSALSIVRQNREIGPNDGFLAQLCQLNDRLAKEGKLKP
# CCHF vOTU inh = blocks the CCHF virus ovarian tumor domain protease; AID 651958; inhibition, % at 11.5 µM; CCHFV vOTU protease, Pep-AMC fluorescence; 370,000 compounds, 0.55% hits; in the data active = inhibition above about 30%; also: 0% = vehicle wells with enzyme and 100% = no enzyme wells
# 3CLpro inhibitor = SARS-CoV 3CLpro protease inhibition; recombinant SARS-CoV 3CLpro, quenched FRET peptide cleavage; inhibition, % at 6 µM; 290,000 compounds, 0.14% hits; AID 1706; in the data active = inhibition above about 12%
# TcdB GH inh = TcdB glycohydrolase inhibition; AID 652162; TcdB glycohydrolase enzymatic assay, plate reader; inhibition, % at 9.99 µM; 350,000 compounds, 0.24% hits; in the data active = inhibition above about 10%
# SSB-PriA inh = blocks PriA binding to SSB C-terminal tail; AID 1272365; AlphaScreen SSBct-PriA binding, biotinylated peptide; inhibition, % at 33 µM; 430,000 compounds, 0.6% hits; in the data active = inhibition mostly above about 37%, no sharp cut-off; inactive = mostly below about 20%;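 also: plate controls were negative control peptide for no effect and reference peptide for full effect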
# * marks the source's active call; other numbers are inactive results; i = inactive; / = no result shown. Compounds with a hit are over-represented: about 1.3% of the library has one in this group of screens.
SMILES,BH1578 lux ind,VHR inh abs,CCHF vOTU inh,3CLpro inhibitor,TcdB GH inh,SSB-PriA inh
CCCN1CCCc2cc(CCNS(=O)(=O)c3ccc(OC)c(OC)c3)ccc21,/,/,/,/,/,67*
CC(C)CS(=O)(=O)C1CN(C(=O)Cc2noc3ccccc23)C1,/,/,/,/,/,-10
CC(C)CCNc1nc(-c2ccco2)c2c(c1C#N)CCCC2,i,59*,-2,-1,/,12
O=C(CC(=O)N/N=C\c1c(Cl)cccc1Cl)NCc1ccccc1,5.6*,32,8,5,/,/
COC(=O)[C@]12C[C@H](CC(=O)N3CCCC3)C(=O)N(Cc3ccc4c(c3)OCO4)C1=C[C@H](C(C)(C)C)O[C@@H]2C,/,/,15,/,2,/
CC1CCC(NC(=O)CCC(=O)N2CC(C)Oc3ccccc32)CC1 (stereo unspecified),0,9,6,1,1,-8
Cn1c(=O)c2[nH]c(=O)[nH]c2n(C)c1=O,0,/,-4,/,1,-5
CCNC(=O)C[C@H]1CC[C@@H]2[C@@H](COc3ccc(NC(=O)c4ccc5c(c4)OCO5)cc3C(=O)N2C)O1,/,/,/,/,14*,/
Cc1cc2cc(CNC(=O)Nc3c[nH]c4ccccc34)ccc2[nH]1,/,/,/,/,/,33*
Nc1nc(CO)cs1,/,/,/,/,/,-4
COc1ccc(C(=O)Nc2ccc(OC)c([N+](=O)[O-])c2)cc1Br,29*,12,9,5,0,3
COCCN1CCCc2ccc(NS(=O)(=O)c3c(C)c(C)c(C)c(C)c3C)cc21,/,/,/,/,/,38*
COc1ccc(NC(=O)CN2CCN(c3nccn3-c3ccc(C)cc3)CC2)cc1OC,/,/,/,/,/,37*
O=[N+]([O-])c1cc(F)c(N2CCc3ccccc3C2)cc1N1CCOCC1,/,/,/,/,/,75*
O=C(Nc1ccc(C(=O)Nc2nc(-c3ccccn3)cs2)cc1)NC1CC1,/,/,/,/,/,93*
CC(=O)Nc1nc2ccccc2n1CCN(C)C,0,19,16,1,/,-7
CC(=O)Nc1ccc(NC(=O)Cc2ccc(S(=O)(=O)N3CCCCC3)cc2)cc1,2,/,-4,/,13*,-4
OCCN1CCN(Cc2ccc(O)c3ncccc23)CC1,/,/,/,/,/,115*
CCOc1ccc(N2CC(C(=O)Nc3ccc(S(=O)(=O)N4CCCC4)cc3)CC2=O)cc1 (stereo unspecified),i,55*,14,1,1,-8
COc1cn(CC(=O)Nc2ccc(C)cc2)c(CSc2nc(C)cs2)cc1=O,/,/,/,/,/,0
O=C1C(=Cc2cn(-c3ccccc3)nc2-c2ccc(OCc3ccccc3F)cc2)SC(=S)N1CCS(=O)(=O)O,-1,/,28,/,1,/
Cc1noc(CNC(=O)CN(C)c2nc3ccccc3s2)n1,/,/,/,/,/,-4
CS(=O)(=O)N1CCN(C(=O)C2CCCN(c3ccc(-n4cccn4)nn3)C2)CC1 (stereo unspecified),/,/,/,/,/,-10
COc1cc2ccccc2cc1C(=O)N(CCN(C)C)c1nc2c(OC)ccc(OC)c2s1,0,-7,-3,-9,0,46*
CCOc1ccc(C(=O)NCCn2cc(SCC(N)=O)c3ccccc32)cc1,/,/,/,/,/,-5
SMILES,BH1578 lux ind,VHR inh abs,CCHF vOTU inh,3CLpro inhibitor,TcdB GH inh,SSB-PriA inh
OCCCCNCc1ccc(OCc2ccccc2Cl)cc1,5,14,-2,3,/,-12
Cc1nc(N(C)C)nc(C)c1NS(=O)(=O)c1ccc(OC(F)(F)F)cc1,/,/,/,/,/,-1
CN1C(=O)c2ccc(NC(=O)Cc3ccc4c(c3)OCO4)cc2C1=O,/,/,/,/,/,8
O=[N+]([O-])c1ccc(CP(=O)(c2ccccc2)c2ccccc2)cc1,1,56*,7,-5,1,-3
COc1cc(/C=C/C(=O)NCCn2c(C)cc3ccccc32)cc(OC)c1OC,0,-4,4,-1,0,48*
CC(CCc1ccccc1)NC(=O)Nc1c[nH]c2ccccc12 (stereo unspecified),/,/,/,/,/,39*
c1ccc(P(=Nc2ncn[nH]2)(c2ccccc2)c2ccccc2)cc1,/,/,/,/,/,-1
O=C1/C(=C/c2ccc(Cl)cc2)Oc2cc(O)ccc21,/,/,/,/,/,-1
COCCN=c1scc(-c2cc(OC)c(OC)c(OC)c2)n1/N=C/c1c(C)[nH]c2ccccc12,0,3,5,-1,-1,/
OCCN(CCO)c1ccc(C(c2ccc(Cl)cc2)c2ccc(N(CCO)CCO)cc2Cl)c(Cl)c1,-1,24,9,2,-1,10
CC(C)S(=O)(=O)c1cccc(C(=O)Nc2nc3c(s2)COc2ccccc2-3)c1,/,/,/,/,/,-3
COc1ccc(C(=O)NN=C(C)c2ccccn2)cc1OC,/,/,/,/,/,83*
CCNC(=O)C[C@H]1CC[C@H]2[C@H](COc3ccc(NC(C)=O)cc3C(=O)N2C)O1,/,/,/,/,11*,/
COCCNC(=O)CCc1csc2nc(-c3ccccc3)cn12,/,/,/,/,/,-5
